Measurements from PubChem BioAssay AID434973 (Sanford-Burnham Center for Chemical Genomics, 2010).
Hit rate of the full screen: of about 330,000 compounds, about 4,900 (1.5%) were called active. This is one part of a sample in which actives are shown more often than they occur. A number with no mark means an inactive call.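 Rule for the calls: active = inhibition above about 50% at the single test dose (limit read from the data); inactive = the rest.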

Biological target: Sentrin-specific protease 7 (Homo sapiens) (UniProt Q9BQF6)
Test: blockers of human SENP7 peptidase activity – biochemical, luminescence, uHTS, primary screen (AID 434973);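 note: plate controls were DMSO with enzyme for no effect and no enzyme buffer wells for full effect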
Details: recombinant SENP7, Z-RLRGG-aminoluciferin luminescence, 40 min; at 5 µM; stronger effect = higher value

With `COc1cccc(/C=N\Nc2nncc(-c3ccccc3)n2)c1` as the molecule, how does the inhibition read?
The inhibition was 24.7%.

`COc1cccc(/C=C/c2ccc3ccccc3n2)c1OC(C)=O` was tested. Which inhibition did it give?
The inhibition was -1.58%.

With `CCOc1ccc(C(=O)Nc2cccc(-c3ccc4nncn4n3)c2)cc1` as the molecule, how does the inhibition read?
Its inhibition is -7.35%.

Which inhibition does the source give for `CC(=O)Nc1ccc(S(=O)(=O)N2CCN(S(=O)(=O)c3cccs3)CC2)cc1` here?
Its inhibition is -14%.

Which inhibition does the source give for `CCN(CC(=O)NCC(=O)Nc1cccc(C)c1C)Cc1ccccc1` here?
Its inhibition is 1.52%.

For `CCN1CCN(c2nc(Nc3cccc(F)c3)nc(N)c2[N+](=O)[O-])CC1`, which inhibition is on record?
Its inhibition is -8.75%.

Which inhibition does the source give for `Oc1ccccc1-c1cc(-c2ccc(Cl)cc2)n[nH]1` here?
The inhibition was 92% (active).

How did the inhibition turn out when `CC1CCN(S(=O)(=O)c2ccc(S(=O)(=O)NCc3ccco3)cc2)CC1` was run?
The inhibition was -4.7%.

Which inhibition does the source give for `CC[C@]1(C(=O)OC)[C@H]2C(=O)N(C)C(=O)[C@H]2[C@H]2CN(C)C(=NCc3ccccc3)N21` here?
Its inhibition is 0.164%.

With `C/C(CC(=O)N1CCN(C=O)CC1)=N\NC(=O)c1ccc(Br)cc1` as the molecule, how does the inhibition read?
Its inhibition is 4.47%.

`CC(=C/c1ccccc1)/C=N/NC(=O)c1cc(C)oc1C` was tested. Which inhibition did it give?
Its inhibition is 73% (active).

With `C=CCOc1ccc(/C=C/C(=O)OCC(=O)NC(C)c2ccc(F)cc2)cc1` (stereo not drawn) as the molecule, how does the inhibition read?
Its inhibition is -12.8%.

For `O=c1c(-c2ccccc2)cnc2n1CCS2`, which inhibition is on record?
Its inhibition is 4.7%.

For `CCCCOc1ccc(-c2nnc(-c3ccco3)o2)cc1`, which inhibition is on record?
The inhibition was 80.5% (active).

For `COc1ccc(OC)c2sc(NC(=O)C3COc4ccccc4O3)nc12` (stereo not drawn), which inhibition is on record?
Its inhibition is -4.59%.

`O=C(COC(=O)c1ccncc1)c1ccccc1` was tested. Which inhibition did it give?
The inhibition was -15%.

With `CCOC(=O)c1ccc(NC(=O)c2cc(=O)[nH]c3ccccc23)cc1` as the molecule, how does the inhibition read?
The inhibition was 4.62%.

How did the inhibition turn out when `CC(C)c1c(C(=O)N/N=C/c2ccc(-c3ccccc3)cc2)nnn1-c1nonc1N` was run?
The inhibition was 0.606%.

With `Cc1nn(-c2ccccc2)c2c1c(C)c(CCC(=O)NCC1CCCO1)c(=O)n2C` (stereo not drawn) as the molecule, how does the inhibition read?
The inhibition was -0.922%.

`CCOC(=O)c1sc(NC(=O)c2sc(C)nc2C)nc1C` was tested. Which inhibition did it give?
The inhibition was 31.9%.

How did the inhibition turn out when `O=S(=O)(Nc1ccc2nc(N3CCOCC3)sc2c1)c1ccccc1` was run?
The inhibition was -7.76%.

`CC(=O)c1sc(N/N=C/c2ccc(C(C)C)cc2)nc1C` was tested. Which inhibition did it give?
Its inhibition is 0.0938%.

Which inhibition does the source give for `COc1ccc([N+](=O)[O-])cc1NC(=O)c1ccc(N(Cc2ccccc2C)S(C)(=O)=O)cc1` here?
The inhibition was 2.86%.

`CCN(CC)S(=O)(=O)c1ccc(N2CCOCC2)c(NC(=O)c2ccc(=O)n(C)n2)c1` was tested. Which inhibition did it give?
Its inhibition is -0.97%.

How did the inhibition turn out when `CCCn1c(=O)c2c(C(F)(F)F)cc(-c3cccs3)nc2n(CCC)c1=O` was run?
The inhibition was 3.7%.

How did the inhibition turn out when `O=C1/C(=C/c2cccs2)SC(=S)N1C1CCS(=O)(=O)C1` (stereo not drawn) was run?
Its inhibition is 0.763%.

How did the inhibition turn out when `O=C(Nc1nnc(-c2ccccc2)o1)c1cccc(S(=O)(=O)N2CCOCC2)c1` was run?
The inhibition was -5.26%.

Which inhibition does the source give for `COc1cccc(C(=O)NNC(=O)c2cccc(F)c2)c1` here?
Its inhibition is 3.09%.

`O=C(NCCCc1ccccc1)C1CCC(CNc2c(N3CCCCC3)c(=O)c2=O)CC1` (stereo not drawn) was tested. Which inhibition did it give?
The inhibition was 3.15%.

How did the inhibition turn out when `Cc1cc(NC(=O)C(C)N2C(=O)c3ccccc3S2(=O)=O)no1` (stereo not drawn) was run?
Its inhibition is 3.21%.

For `CCC(C)C(NC(=O)C1CCC(=O)N1C(=O)OCc1ccccc1)C(=O)NC(C(=O)N1CCCC1C(N)=O)C(C)CC` (stereo not drawn), which inhibition is on record?
Its inhibition is -7.38%.

Which inhibition does the source give for `CCOC(=O)c1cnc(Nc2nc3ccccc3o2)nc1CSC(=S)N1CCCCC1` here?
The inhibition was 0.449%.

`Cc1noc(C)c1CSCC(=O)Nc1nc2ccc(Oc3ccccc3)cc2s1` was tested. Which inhibition did it give?
Its inhibition is 7.89%.

For `N#Cc1ccc(OCc2nnc(-c3ccc([N+](=O)[O-])cc3)o2)cc1`, which inhibition is on record?
The inhibition was -0.787%.

With `CCN(CC)S(=O)(=O)c1ccc(C(=O)N2CCN(C3=NS(=O)(=O)c4ccccc43)CC2)cc1` as the molecule, how does the inhibition read?
Its inhibition is 0.565%.

`O=C(c1cnn2ccccc12)N1CCc2ccccc21` was tested. Which inhibition did it give?
Its inhibition is 52.8% (active).

`O=c1ccc2cc(S(=O)(=O)NCCCc3ccccc3)ccc2[nH]1` was tested. Which inhibition did it give?
Its inhibition is 4.36%.

How did the inhibition turn out when `O=C(Nc1ccc2c(c1)CCC2)c1ccc(Br)s1` was run?
Its inhibition is 69.4% (active).

With `CC(C)c1ccc(NC(=O)CCN2C(=O)c3ccc([N+](=O)[O-])cc3C2=O)cc1` as the molecule, how does the inhibition read?
Its inhibition is -0.0494%.

With `COc1ccc(SC[C@H](Cc2ccccc2)N2CCN(CCc3ccccc3)CCC2=O)cc1` as the molecule, how does the inhibition read?
The inhibition was -3.68%.

Which inhibition does the source give for `O=[N+]([O-])c1cc(C(F)(F)F)ccc1NN=C1CCCC1` here?
Its inhibition is 5.78%.

`C=CCn1c(SCC(=O)c2c(N)n(C)c(=O)n(C)c2=O)nc2sc(CC)cc2c1=O` was tested. Which inhibition did it give?
Its inhibition is -1.46%.

`CCNC(=O)CC1C(=O)N(c2ccc(F)cc2)C(=O)N1CCc1sccc1C` (stereo not drawn) was tested. Which inhibition did it give?
The inhibition was 7.13%.

For `COc1cc(/C=C(\C#N)c2nc3ccccc3[nH]2)ccc1O`, which inhibition is on record?
Its inhibition is 93.7% (active).

`N#C/C(C(=S)Nc1ccccc1)=C1/NN=C(N2CCOCC2)N1c1ccccc1` was tested. Which inhibition did it give?
The inhibition was -1.15%.

How did the inhibition turn out when `CSCCNCc1cn(-c2ccc(F)cc2F)nc1-c1ccccc1C` was run?
The inhibition was 8.28%.

Which inhibition does the source give for `Cc1cc(NC(=O)c2ccc(F)cc2)ccc1NC(=O)c1ccco1` here?
Its inhibition is 64.1% (active).

`CC(C)CCNC(=O)c1ccc2c(Cl)c3c(nc2c1)CCC3` was tested. Which inhibition did it give?
Its inhibition is 84.1% (active).

Which inhibition does the source give for `NC(=O)Cc1nc2scc(-c3ccc(Cl)cc3)c2c(=O)[nH]1` here?
The inhibition was -2.34%.

With `COc1cc2ccccc2cc1C(=O)Nc1ccncc1` as the molecule, how does the inhibition read?
The inhibition was 7.87%.

For `Cc1[nH]n(C(N)=S)c(=O)c1N=Nc1ccc(Cl)cc1Cl`, which inhibition is on record?
Its inhibition is 51.8% (active).

`O=C1c2ccccc2NC(c2ccccn2)N1NS(=O)(=O)c1ccccc1` (stereo not drawn) was tested. Which inhibition did it give?
Its inhibition is 0.965%.

How did the inhibition turn out when `COc1cc(C(=O)NCC2(c3ccccc3)CCCC2)ccc1OC(C)C` was run?
Its inhibition is 11.3%.

For `c1c2c(cc3sc(N4CCCCC4)nc13)OCCO2`, which inhibition is on record?
Its inhibition is 97.8% (active).

`CCOC(=O)c1c(N)sc2c1CCCC2=O` was tested. Which inhibition did it give?
The inhibition was -8.61%.

With `CCOCCCNC(=S)N1CCC(NC(=O)C2CCCCC2)CC1` as the molecule, how does the inhibition read?
Its inhibition is -2.06%.

Which inhibition does the source give for `CC1=C(C)CC(C(=O)NC(C)CCc2ccccc2)C(C(=O)O)C1` (stereo not drawn) here?
Its inhibition is 4.76%.

With `COc1ccccc1-n1c(-c2cc(-c3ccco3)[nH]n2)n[nH]c1=S` as the molecule, how does the inhibition read?
The inhibition was 2.77%.

`O=C(O[C@H]1[C@H](Cc2ccccc2)NS(=O)(=O)[C@H]2C[C@@H]3C=C[C@]12O3)c1ccc([N+](=O)[O-])cc1` was tested. Which inhibition did it give?
Its inhibition is 7.73%.

With `CCOc1ccc(NC(=O)CN(C)C(=O)c2cccc(S(=O)(=O)N3CCCC3)c2)cc1OCC` as the molecule, how does the inhibition read?
Its inhibition is -6.73%.

With `CC(=O)c1cccc(NC(=O)COc2ccc(S(=O)(=O)N3CCOCC3)cc2)c1` as the molecule, how does the inhibition read?
Its inhibition is 3.63%.

How did the inhibition turn out when `Cc1ccc(OCc2nc3ccccc3n2C)cc1` was run?
Its inhibition is 59.7% (active).

For `CSc1nc(C)nc(C2CC2)c1C#N`, which inhibition is on record?
The inhibition was -2.65%.
